Only a selection was taken, and hits are over-represented in it overall.
BLM helicase inh: Bloom syndrome helicase (human) inhibition; 350,000 compounds, 0.2% hits; AID 2528; P54132; Potency, µM (titrated, usually from 56.1 µM), inactives show top-dose activity change, negative = inhibition, most hits filed as inhibitors; recombinant BLM DNA unwinding, fluorescence dequenching;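 further: plate controls were vehicle for no effect and no enzyme for full effect; nearly all actives have a fitted effect of over 35% in size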
Target sequence (P54132 whole entry, looked up): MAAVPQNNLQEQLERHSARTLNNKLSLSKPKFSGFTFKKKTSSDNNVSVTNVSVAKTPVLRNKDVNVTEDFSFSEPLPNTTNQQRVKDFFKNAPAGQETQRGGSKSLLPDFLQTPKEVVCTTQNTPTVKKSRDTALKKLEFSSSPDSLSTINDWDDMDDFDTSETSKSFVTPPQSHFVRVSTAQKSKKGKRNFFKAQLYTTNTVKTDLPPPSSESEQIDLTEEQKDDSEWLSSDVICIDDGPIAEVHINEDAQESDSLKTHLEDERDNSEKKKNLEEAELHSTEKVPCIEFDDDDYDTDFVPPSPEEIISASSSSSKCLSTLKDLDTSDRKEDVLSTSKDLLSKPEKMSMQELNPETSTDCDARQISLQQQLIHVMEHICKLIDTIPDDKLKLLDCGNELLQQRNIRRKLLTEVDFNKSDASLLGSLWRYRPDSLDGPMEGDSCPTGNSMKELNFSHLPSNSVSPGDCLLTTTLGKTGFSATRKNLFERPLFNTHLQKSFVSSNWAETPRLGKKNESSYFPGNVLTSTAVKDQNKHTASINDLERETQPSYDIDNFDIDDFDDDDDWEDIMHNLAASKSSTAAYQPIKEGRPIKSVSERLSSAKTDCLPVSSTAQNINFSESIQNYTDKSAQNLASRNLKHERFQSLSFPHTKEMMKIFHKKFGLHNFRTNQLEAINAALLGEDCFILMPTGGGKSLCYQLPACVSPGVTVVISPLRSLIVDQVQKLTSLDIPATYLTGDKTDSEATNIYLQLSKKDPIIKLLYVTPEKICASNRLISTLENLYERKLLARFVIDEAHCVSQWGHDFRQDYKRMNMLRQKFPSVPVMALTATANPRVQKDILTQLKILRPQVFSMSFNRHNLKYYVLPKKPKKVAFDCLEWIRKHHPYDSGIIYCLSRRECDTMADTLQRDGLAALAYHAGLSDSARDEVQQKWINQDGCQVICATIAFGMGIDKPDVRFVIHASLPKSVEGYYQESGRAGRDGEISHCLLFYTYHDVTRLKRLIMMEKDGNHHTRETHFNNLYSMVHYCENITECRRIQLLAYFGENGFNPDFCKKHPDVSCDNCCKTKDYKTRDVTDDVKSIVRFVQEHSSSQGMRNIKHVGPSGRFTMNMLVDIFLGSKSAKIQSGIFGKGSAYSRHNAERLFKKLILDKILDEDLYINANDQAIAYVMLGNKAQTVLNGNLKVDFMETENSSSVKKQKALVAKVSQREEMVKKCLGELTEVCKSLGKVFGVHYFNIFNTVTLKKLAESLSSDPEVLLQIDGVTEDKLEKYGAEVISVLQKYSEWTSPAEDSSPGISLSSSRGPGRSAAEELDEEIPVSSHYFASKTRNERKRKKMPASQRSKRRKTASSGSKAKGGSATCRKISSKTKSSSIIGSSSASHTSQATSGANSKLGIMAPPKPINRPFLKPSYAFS
APE1 inh: blocks human APE1 abasic DNA cleavage. P27695. recombinant APE1, TAMRA/BHQ-2 abasic DNA cleavage fluorescence. Potency, µM (doses to about 65.8 µM), for inactives: at the highest dose activity change, negative = inhibition, actives largely listed as inhibitors. 350,000 compounds, 0.35% hits;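 further: plate controls were vehicle for no effect and reference inhibitor for full effect; nearly all actives have a fitted effect of over 55% in size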
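Compound pre-exposure to 0.75 nM APE1, 15 min at ambient temperature. Reaction initiated with 50 nM TAMRA/BHQ-2 THF substrate, read immediately in kinetic mode, 525 nm excitation, 598 nm emission.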
KDM4E inh: blocks human JMJD2E demethylase activity. B2RXH2. JMJD2E catalytic domain, FDH-coupled NADH fluorescence (FDH is formaldehyde dehydrogenase). Potency, µM (highest dose often 57.1 µM), for inactives: at the highest dose activity change, negative = inhibition, usual class: inhibitors. 230,000 compounds, 1.6% hits. AID 2147; active means well fitted inhibition curve with a large enough effect, not every such curve was filed as active; inconclusive means small, poorly fitted or top-dose-only effect, or another doubt; inactive means no such curve, though single readings can be large or run the other way;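 further: 0% = wells with enzyme and -100% = buffer wells without enzyme; nearly all actives have a fitted effect of over 50% in size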
RECQ1 inh: inhibitors of human RECQ1 DNA helicase; RECQ1 DNA unwinding, red fluorescence kinetic read; Potency, µM (highest dose often 57.3 µM), without a hit: top-dose activity, negative = inhibition, usual class: inhibitors; 240,000 compounds, 0.54% hits; AID 2549;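 further: plate controls were vehicle for no effect and no enzyme for full effect; nearly all actives have a fitted effect of over 30% in size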
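50 nM RECQ1T1 preincubated 15 min with compound in Tris pH 8.0 buffer with MgCl2, DTT, Tween-20 and 2.5 ug/ml poly(dI-dC); started with 200 nM TAMRA/BHQ-2 forked duplex and 2 mM ATP. Unwinding read as fluorescence (525/598 nm), two reads 2 h apart.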
PKM2 act: increases activity of human pyruvate kinase M2 | purified PKM2, Kinase-Glo ATP luminescence, activation; response scale: 0% is enzyme alone, no compound | Potency, µM (highest dose often 57.5 µM), for the others: top-dose activation, actives largely listed as activators | AID 1631 | 260,000 compounds, 0.34% hits; further: nearly all actives have a fitted effect of over 55% in size
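Kinase-Glo luminescence reports ATP generated from ADP (0.1 mM) and PEP (0.5 mM) by purified hPK-M2 after 1 h at room temperature, pH 7.2 imidazole buffer; intermediate enzyme activity allows detecting inhibitors and activators.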
* hit, by the source's call; i = inactive; u = inconclusive; x = no result shown; ! = a repeat was not active; [ ] = dose if it differs, or a comment. Unless noted, the call rests on the fitted dose curve; in most records, active means well fitted curve in the direction sought with a large enough effect; inconclusive means small, poorly fitted or top-dose-only effect, or another doubt; inactive means no such curve, though single readings can be large; an effect the other way counts as inactive or inconclusive. Unless noted, on the % scale 0 is the no-effect control and ±100 the full control effect; potency means the concentration at half of the fitted maximal effect.

SMILES	BLM helicase inh	APE1 inh	KDM4E inh	RECQ1 inh	PKM2 act
Cc1cnc(CNc2nc(-c3ccccc3C(F)(F)F)nc3ccccc23)cn1	3.1%	-6.3%	x	i	x
O=c1c(S(=O)(=O)c2ccccc2)cn(Cc2ccc(F)cc2)c2cc(N3CCCC3)c(F)cc12	-1.0%	x	x	x	x
Cc1cccc(/C=C(\C(=O)O)c2ccc(S(=O)(=O)N3CCCC3)s2)c1	x	11.9µM*	x	x	x
COc1ccc(CNCCC(c2ccc3c(c2)OCO3)c2ccccc2OC)cc1 (stereo not drawn)	2.9%	x	x	x	x
CCOC(=O)N1CCN(C(=O)CSCC(=O)Nc2nc(-c3ccc(-c4ccccc4)cc3)cs2)CC1	-7.1%	2.1%	35.5µM*	13.1%	11.2%
C=C1[C@@H]2CC[C@H](C2)C1(C)C	1.3%	x	x	3.8%	x
Cc1cc2c(cc1S(=O)(=O)Nc1cc(C(F)(F)F)cc(C(F)(F)F)c1)OCC(=O)N2	-8.5%	x	x	x	x
COc1ccc(NC(=O)CC2Sc3ncnn3C2=O)cc1 (stereo not drawn)	0.8%	0.6%	2µM*	2.5%	u
CCOC(=O)C1=CN(C(=O)OC(C)(C)C)C(CN2C(=O)COCC2=O)C1 (stereo not drawn)	-12.0%	1.1%	x	i	x
Cn1c(C2CCCCC2)nc2c1c(=O)[nH]c(=O)n2Cc1ccccc1	-5.0%	-6.5%	2.0%	i	1.1%
COc1ccc(S(=O)(=O)N2CCCN(CC(=O)Nc3ccc(OC)c(Cl)c3)CC2)cc1	-4.9%	0.0%	-13.8%	8.8%	20µM*
Nc1ccn([C@@H]2O[C@H](CO)[C@@H](O)[C@H]2O)c(=O)n1	2.4%	15.1%	7.9%	i	x
CCc1n(CC(O)COC2CCCCC2)c2ccccc2[n+]1C (stereo not drawn)	2.5%	1.0%	10µM*	i	-12.4%
COc1ccc(-c2csc(NC(=O)CSc3nc(SC)ns3)n2)cc1	-9.4%	-3.6%	5.3%	u	3.9%
Cc1nnc(N/N=C/c2ccc(-c3ccc(Br)cc3)o2)n1N	-5.9%	-11.9%	5.62µM*	-2.6%	0.3%
Cc1cccc(-c2nnc(C3CCN(S(=O)(=O)c4cccc(Cl)c4)CC3)o2)c1	-7.5%	x	x	x	x
O=C(CSc1n[nH]c(-c2cccs2)n1)N1CCCC1	x	9.2%	x	x	x
O=C(Nc1nc2ccccc2n1CCN1CCOCC1)c1cn(-c2ccccc2)nc1-c1ccccc1	-7.6%	-5.6%	25.1µM*	-14.1%	-3.0%
COc1ccc(OC)c(CCNC(=O)Cn2sc3nc(C)cc(C)c3c2=O)c1	2.6%	u	28.2µM*	-9.6%	-6.9%
CCOC(=O)c1ccc(NC(=O)CC2Sc3ncnn3C2=O)cc1 (stereo not drawn)	-8.7%	-3.7%	1.78µM*	-5.0%	12.7%
Cc1ccccc1OCc1nnc2c3cnn(C)c3ncn12	-1.3%	-0.9%	-0.4%	-7.3%	28.2µM*
Cc1ccc(S(=O)(=O)N2CCN(C(=O)CSc3nncs3)CC2)cc1	6.1%	3.1%	-4.0%	0.0%	17.8µM*
CC(C)CO/N=C1/[C@H]2O[C@@H]2[C@@H](O)[C@H]2[C@H]1CCn1c(=O)n(C)c(=O)n12	-2.8%[12.4 µM]	-9.6%[12.4 µM]	x	-10.4%[11.5 µM]	x
Cc1ccc(-n2nc(C)c3c2OC(N)=C(C#N)C3c2ccc(C)o2)cc1 (stereo not drawn)	-8.3%	-2.4%	25.1µM*	-13.9%	-13.1%
COc1cccc(NC(=O)CN(c2ccc([N+](=O)[O-])cc2)S(=O)(=O)c2ccccc2)c1	-9.9%	2.0%	1.6%	0.8%	3.98µM*
SMILES	BLM helicase inh	APE1 inh	KDM4E inh	RECQ1 inh	PKM2 act
CCC1CN(C(=O)N2CCC(C(=O)NCc3cccc(C)c3)CC2)c2ccccc2O1 (stereo not drawn)	-1.3%	x	x	x	x
O=C(C[C@@H]1C/C=C\C[C@H](Cc2ccc(F)cc2)C(=O)OCCNC1=O)NCCO	x	4.5%	x	x	x
COc1ccc(NC(=O)CSc2n[nH]c(C(C)C)n2)c([N+](=O)[O-])c1	-6.1%	-0.7%	1.7%	-1.1%	20.3%
CSc1ccc(/C=C/c2nc3ccccc3n2S(=O)(=O)c2ccc(Br)cc2)cc1	-7.3%	x	x	x	x
O=[N+]([O-])c1cccc(S(=O)(=O)c2ccc(NCCO)c([N+](=O)[O-])c2)c1	-4.2%	u	0.9%	0.9%	15.8µM*
CN(C)CCC=C1c2ccccc2C(C)(C)c2ccccc21	-4.3%	x	x	x	x
CCCn1c(NCc2cccc(OC)c2O)nc2ccccc21	1.2%	-1.6%	-3.8%	-4.2%	25.1µM*
CSCC[C@H](NC(=O)[C@H](CC(C)C)NC(=O)CNC(=O)[C@H](Cc1ccccc1)N(C)C(=O)[C@H](Cc1ccccc1)NC(=O)[C@H](CC(=O)O)NC(=O)[C@@H](N)CC(=O)O)C(N)=O	0.2%	-0.9%	x	9.1%	x
O=C(O)c1ccc(-c2ccc(/C=c3/sc4nc5ccccc5n4c3=O)o2)cc1Cl	u	9.47µM*	x	x	x
O=C(CN1CCCc2ccccc21)N/N=C/c1ccc(O)cc1O	-0.3%	-3.0%	25.1µM*	i	5.1%
Cc1cc(C=O)c(C)n1-c1cc(C(=O)O)cc(C(=O)O)c1	7.6%	16.9%	u	i	-1.8%
COc1ccccc1C(=O)c1c(N)c(-c2nc(-c3ccccc3)cs2)c2ccccn12	-4.2%	x	x	x	x
Oc1ccc(/C=N/Nc2ncc(Br)cn2)c(O)c1	-1.6%	-1.6%	11.2µM*	-0.6%	-4.2%
CCSc1ncc(/C=N/Nc2ccc(Cl)cc2)n1C	4.1%	0.8%	17.8µM*	-2.6%	-5.1%
Cc1cc(-c2csc(NC(=O)c3cccc(S(=O)(=O)N(C)C)c3)n2)c(C)n1-c1ccccc1	-4.5%	5.0%	12.6µM*	i	0.1%
CCc1ccccc1	x	0.4%	x	4.7%	x
O=c1c2c(O)cc(O)cc2oc2ccc(O)c(O[C@@H]3O[C@H](CO)[C@@H](O)[C@H](O)[C@H]3O[C@H]3O[C@H](CO)[C@@H](O)[C@H](O)[C@H]3O)c12	x	38.6%	x	x	x
O=C(NCC1CCCO1)C(=O)N/N=C/c1cc(Cl)ccc1O (stereo not drawn)	4.1%	1.5%	12.6µM*	-3.1%	-7.0%
NC(=O)C1CCN(S(=O)(=O)c2ccc3c(c2)OCCO3)CC1	-0.3%	5.4%	5.2%	-7.9%	14.6%
CC[C@@H](C)CCCCC(=O)N[C@@H](CCNCS(=O)(=O)O)C(=O)N[C@H](C(=O)N[C@@H](CCNCS(=O)(=O)O)C(=O)N[C@H]1CCNC(=O)[C@H]([C@@H](C)O)NC(=O)[C@H](CCNCS(=O)(=O)O)NC(=O)[C@H](CCNCS(=O)(=O)O)NC(=O)[C@H](CC(C)C)NC(=O)[C@@H](CC(C)C)NC(=O)[C@H](CCNCS(=O)(=O)O)NC1=O)[C@@H](C)O	x	9.4%	x	x	x
N[C@@H](Cc1cc(I)c(Oc2ccc(O)c(I)c2)c(I)c1)C(=O)O	25.1µM*!	-4.4%	14.0%	-2.8%	-1.7%
Cc1nnc(SCC(=O)NCc2ccco2)[nH]c1=O	10.2%	25.1µM*	u	-17.6%	-21.7%
COc1cc(OC)cc(C(=O)Oc2ccc(/C=N/Nc3nc4ccccc4s3)cc2OC)c1	0.3%	-2.0%	35.5µM*	-0.5%	4.5%
CC(=O)Nc1ccc(-c2ccc3nnc(C)n3n2)cc1	-4.3%	6.7%	u	-2.8%	-6.4%
Cc1cc(=O)n(CCc2ccccc2)c(O)c1C#N	2.2%	-4.1%	11.2µM*	-10.5%	-4.0%

Screens deposited in PubChem by National Center for Advancing Translational Sciences (NCATS).
